Screens (PubChem BioAssay)
NPR1 antag: Natriuretic polypeptide receptor (hNpr1) antagonism - Primary qHTS; Potency, µM (highest dose often 46.3 µM), usual class: inhibitors; 76,000 compounds, 1.6% hits; HEK293 hNpr1 GloSensor cGMP, ANP-stimulated luminescence; calls by dose curve; also: nearly all actives have a fitted effect of over 60% in size
Target sequence (P16066 whole entry, looked up): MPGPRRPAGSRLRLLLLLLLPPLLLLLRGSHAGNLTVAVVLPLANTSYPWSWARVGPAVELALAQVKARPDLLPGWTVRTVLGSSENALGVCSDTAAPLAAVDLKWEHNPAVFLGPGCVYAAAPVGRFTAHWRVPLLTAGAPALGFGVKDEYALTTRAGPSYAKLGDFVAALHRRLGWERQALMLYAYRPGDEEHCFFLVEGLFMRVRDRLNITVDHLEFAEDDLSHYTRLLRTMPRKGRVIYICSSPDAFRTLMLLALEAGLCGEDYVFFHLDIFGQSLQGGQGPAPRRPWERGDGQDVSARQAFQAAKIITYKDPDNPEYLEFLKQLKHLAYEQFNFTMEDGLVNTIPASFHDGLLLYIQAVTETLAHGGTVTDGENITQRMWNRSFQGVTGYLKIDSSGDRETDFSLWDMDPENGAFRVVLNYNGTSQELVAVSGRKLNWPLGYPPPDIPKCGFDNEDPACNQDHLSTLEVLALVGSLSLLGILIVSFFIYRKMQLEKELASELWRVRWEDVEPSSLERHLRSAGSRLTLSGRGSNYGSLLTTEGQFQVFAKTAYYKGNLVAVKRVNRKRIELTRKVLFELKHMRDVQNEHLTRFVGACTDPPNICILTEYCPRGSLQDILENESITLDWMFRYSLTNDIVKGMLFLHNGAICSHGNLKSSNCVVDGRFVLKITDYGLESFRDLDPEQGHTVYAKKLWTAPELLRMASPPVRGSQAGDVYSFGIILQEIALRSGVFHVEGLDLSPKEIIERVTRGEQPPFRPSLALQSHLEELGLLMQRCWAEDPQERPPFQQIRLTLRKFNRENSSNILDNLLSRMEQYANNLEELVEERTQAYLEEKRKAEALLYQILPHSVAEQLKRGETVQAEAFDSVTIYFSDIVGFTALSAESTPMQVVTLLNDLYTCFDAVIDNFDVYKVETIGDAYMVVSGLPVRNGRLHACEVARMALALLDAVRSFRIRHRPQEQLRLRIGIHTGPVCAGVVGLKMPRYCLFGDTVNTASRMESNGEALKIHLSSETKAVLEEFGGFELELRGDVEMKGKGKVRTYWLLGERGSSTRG
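Compound pre-incubated 30 min at room temperature on GloSensor-loaded HEK293 cells stably carrying hNpr1 and the pGS-40F cGMP biosensor. Stimulation uses hNppA at 0.1 nM final; luminescence is taken at baseline and 20 min post-agonist.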
HEK cytotox: Cytotoxic Profiling in HEK 293 Cell Line of Diverse Libraries Using Quantitative High-Throughput Screening. 94,000 compounds, 6.6% hits. Potency, µM (series often up to 115 µM), actives largely listed as inhibitors. HEK 293 viability, ATP luminescence (CellTiter-Glo), 48-72 h; also: nearly all actives have a fitted effect of over 60% in size
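Read-out: CellTiter-Glo ATP luminescence. Cells: HEK 293, 250 cells/well. Exposure: 48 or 72 hr, 37 degree Celsius.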
3T3 cytotox: Cytotoxic Profiling in NIH 3T3 Cell Line of Diverse Libraries Using Quantitative High-Throughput Screening; 94,000 compounds, 4.3% hits; AID 1345082, 2018; Potency, µM (doses to about 96.7 µM), usual class: inhibitors; NIH 3T3 viability, CellTiter-Glo ATP luminescence, 48-72 h; also: nearly all actives have a fitted effect of over 55% in size
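First NIH 3T3 cells are plated at 400 cells/well; next compound is pinned in; then plates incubate 48 or 72 hr at 37 °C; finally CellTiter-Glo is added and luminescence read after 10 min.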
HEK293 viab: GF-AFC viability counterscreen for inhibitors of alpha-synuclein gene (SNCA) expression. HEK-293-SNCA-luc viability, GF-AFC fluorescence, 24 h. 150,000 compounds, 0.12% hits. AID 1671193, 2021. Potency, µM (doses to about 57.1 µM), usual class: cytotoxic; also: nearly all actives have a fitted effect of over 30% in size
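HEK-293-SNCA-luc cells (1500/well) plated 24 h, then exposed 24 h to a dilution series; GF-AFC added 30 min at 37C, fluorescence 405/540 nm; normalised to medium-only and DMSO wells, Hill fit.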
FLuc inh: Firefly luciferase inhibition profiling of diverse chemical library using quantitative high-throughput screening; purified P. pyralis luciferase, luminescence, biochemical; Potency, µM (highest dose often 115 µM), usual class: inhibitors; 76,000 compounds, 2.5% hits; AID 1347043, 2019; also: nearly all actives have a fitted effect of over 65% in size
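Luminescence read by CCD imaging after purified firefly luciferase (10nM final) was added to substrate buffer holding 10uM D-luciferin and 10uM ATP, pH 7.5, pre-dosed with compound.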
SNCA expr inh: Primary qHTS assay for inhibitors of alpha-synuclein gene (SNCA) expression | 140,000 compounds, 0.17% hits | HEK-293 SNCA-luciferase knock-in, luminescence, 24 h | Potency, µM (doses to about 57.2 µM), actives largely listed as inhibitors; also: nearly all actives have a fitted effect of over 45% in size
Each line names hits and unclear results; the compound was inactive in the other large screens; ! = repeats disagree. An excerpt weighted towards active compounds, which were near 7.4% of everything screened. Unless noted, calls follow the shape of the dose curve; as a rule, active = well fitted curve in the direction sought with a large enough effect; inconclusive = small, poorly fitted or top-dose-only effect, or another doubt; inactive = no such curve, though single readings can be large; an effect the other way counts as inactive or inconclusive.

Cc1nc(-c2cccs2)cc([C@H]2CN3CC[C@H]2C[C@@H]3CNC(=O)c2ccco2)n1	HEK cytotox inconclusive, 3T3 cytotox inconclusive, SNCA expr inh inconclusive
Cn1nc(C2CCCCC2)cc1[C@H]1CN2CC[C@H]1C[C@@H]2CNC(=O)NCc1ccccc1	HEK cytotox 79.4µM, 3T3 cytotox inconclusive
COc1cc(O)c2c(c1)/C=C/C[C@@H](O)[C@@H](O)C(=O)CCC[C@H](C)OC2=O	none (no result: NPR1 antag, HEK cytotox, 3T3 cytotox, FLuc inh, SNCA expr inh)
COc1cccc(-c2cnc3[nH]cc(CC(=O)N4CCN(C)CC4)c3c2)c1	HEK cytotox inconclusive, 3T3 cytotox inconclusive, FLuc inh 20µM
CN1[C@H]2CC(O)C[C@H]1[C@H]1O[C@H]12 (stereo partly drawn)	none (no result: NPR1 antag, HEK cytotox, 3T3 cytotox, FLuc inh)
O=C(N1CCCC1)N1C2CCC1CN(Cc1cccnc1)C2	none (no result: NPR1 antag, FLuc inh)
COc1ccc(CNC[C@H]2C[C@@H]3CCN2C[C@@H]3c2cc(C3CCCCC3)nn2C)cc1	HEK cytotox 32µM, 3T3 cytotox 28µM, SNCA expr inh inconclusive
CC(=O)c1cccc(NC(=O)NC[C@H]2C[C@@H]3CCN2C[C@@H]3c2cc(-c3cccs3)nc(C)n2)c1	HEK cytotox 22µM, 3T3 cytotox 32µM
Cc1cccc(NC(=O)N[C@H]2CN(C)c3ccccc3C(c3ccccc3)=N2)c1	none (no result: NPR1 antag, HEK cytotox, 3T3 cytotox, FLuc inh, SNCA expr inh)
COc1ccc(-c2cnc3[nH]cc(CC(=O)N4CCN(C)CC4)c3c2)cc1OC	3T3 cytotox inconclusive
CCOC(=O)[C@H]1CN(C(=O)c2cc3ccccc3s2)[C@]2(C)C(=O)N(CC3CC3)c3ccccc3[C@H]12	HEK cytotox inconclusive, 3T3 cytotox inconclusive, SNCA expr inh inconclusive (no result: NPR1 antag, FLuc inh)
CC(C)(C)c1ccc(-c2cn(C[C@H]3CC4CCN3C[C@@H]4C(=O)Nc3ccccc3)nn2)cc1 (stereo partly drawn)	HEK cytotox 28.2µM, 3T3 cytotox 28.2µM, FLuc inh inconclusive
CC(=O)c1ccc(NC(=O)NC[C@H]2C[C@@H]3CCN2C[C@@H]3c2cc(-c3cccs3)nc(C)n2)cc1	HEK cytotox 89µM, 3T3 cytotox inconclusive
CCOC(=O)[C@H]1CN(C(=O)/C=C/c2ccccc2)[C@]2(C)C(=O)N(CC3CC3)c3ccccc3[C@H]12	HEK cytotox 28.2µM, 3T3 cytotox inconclusive (no result: NPR1 antag, FLuc inh)
CC(C)(NC(=O)[C@@H](N)Cc1ccc(O)cc1)C(=O)N[C@@H](Cc1cc2ccccc2[nH]1)C(=O)N[C@@H](Cc1ccccc1)C(=O)O	none (no result: NPR1 antag, HEK cytotox, 3T3 cytotox, FLuc inh, SNCA expr inh)
O=C1NC2(CCN(Cc3cccnc3)C2)COc2ccccc21 (stereo not drawn)	HEK cytotox 79.4µM, 3T3 cytotox 35.5µM
O=S(=O)(NC[C@H]1C[C@@H]2CCN1C[C@@H]2CN1CCc2ccccc21)c1ccccc1	HEK cytotox 56µM, 3T3 cytotox 56µM
COc1ccc(S(=O)(=O)NC[C@H]2C[C@@H]3CCN2C[C@@H]3CN2CCC(Cc3ccccc3)CC2)cc1	HEK cytotox inconclusive, 3T3 cytotox 13µM, HEK293 viab inconclusive, SNCA expr inh inconclusive
CN1CCN(C(=O)Cc2c[nH]c3ncc(-c4ccccc4Oc4ccccc4)cc23)CC1	NPR1 antag inconclusive, HEK cytotox 79.4µM, 3T3 cytotox inconclusive
CSCC(=O)Nc1ccc2n(c1=O)C[C@H]1C[C@@H]2CN(C(=O)COc2ccccc2)C1	3T3 cytotox 79.4µM
COc1cc2c(cc1OCc1ccccc1)NC(=O)C21CCN(CC2CC2)CC1	HEK cytotox 40µM, 3T3 cytotox 32µM, FLuc inh inconclusive
COc1cc2c(cc1Oc1ccccc1)NC(=O)C21CCN(Cc2cccnc2)CC1	HEK cytotox 89.1µM, 3T3 cytotox inconclusive
CN1CCN(C[C@H]2CN3CC[C@H]2C[C@@H]3CNS(=O)(=O)c2ccccc2)CC1	SNCA expr inh inconclusive
CC(=O)OC12C(O)C(C)C3(O)C4C=C(C)C(=O)C4CC(CO)=CC3C1C2(C)C (stereo not drawn)	none (no result: NPR1 antag, HEK cytotox, 3T3 cytotox, FLuc inh, SNCA expr inh)
COc1cc2c(cc1-c1cccnc1OC)NC(=O)C21CCN(C(C)=O)CC1	3T3 cytotox inconclusive
COc1cc2c(cc1OCC1CC1)NC(=O)C21CCN(C(=O)c2cccc(C#N)c2)CC1	HEK cytotox 79µM, 3T3 cytotox inconclusive
CN1CCNc2cc(NCc3ccccc3)ncc2C1	HEK cytotox inconclusive, 3T3 cytotox 89.1µM, FLuc inh 25.1µM
COc1cc2c(cc1CCc1ccccc1)N(C(=O)c1ccc3[nH]ccc3c1)CC21CCN(C(C)=O)CC1	HEK cytotox inconclusive, 3T3 cytotox inconclusive, HEK293 viab inconclusive, SNCA expr inh inconclusive
CC(=O)NC[C@H]1C[C@@H]2CCN1C[C@@H]2c1cc(-c2cccs2)nc(C)n1	HEK cytotox inconclusive, 3T3 cytotox inconclusive
COc1ccc(S(=O)(=O)NC[C@H]2C[C@@H]3CCN2C[C@@H]3CN2CCOCC2)cc1	none
O=C(Cc1cccc(Cl)c1)N1CCN(Cc2ccccc2-c2cccnc2)CC1	HEK cytotox inconclusive, 3T3 cytotox inconclusive (no result: NPR1 antag, FLuc inh)
CCOC(=O)[C@H]1CN(C(=O)OCC(C)(C)C)[C@]2(C)C(=O)N(CCO)c3ccccc3[C@H]12	HEK cytotox inconclusive (no result: NPR1 antag, FLuc inh)
CC(=O)N1C[C@@H]2C[C@H](C1)c1ccc(NC(=O)COc3ccccc3)c(=O)n1C2	none
Cn1nc(C2CCCCC2)cc1[C@H]1CN2CC[C@H]1C[C@@H]2CNC(=O)Nc1ccccc1	HEK cytotox 31.6µM, 3T3 cytotox 28.2µM
CCOC(=O)[C@H]1CN(C(=O)COc2ccccc2)[C@]2(C)C(=O)N(CC3CC3)c3ccccc3[C@H]12	HEK cytotox inconclusive, 3T3 cytotox inconclusive (no result: NPR1 antag, FLuc inh)
Cc1ccc(C(=O)NC[C@H]2C[C@@H]3CCN2C[C@@H]3c2cc(C3CCCCC3)nn2C)cc1	HEK cytotox inconclusive, 3T3 cytotox 35.5µM
CC(C)CCN(C1CCNCC1)C1CCOCC1	none
CN1C(=O)C(Cc2ccc3ccccc3c2)N=C(c2ccc(O)cc2)c2cc(Cl)ccc21 (stereo not drawn)	none (no result: NPR1 antag, HEK cytotox, 3T3 cytotox, FLuc inh, SNCA expr inh)
Cc1ccccc1-c1ccc2n(c1=O)C[C@H]1C[C@@H]2CN(Cc2cccs2)C1	NPR1 antag inconclusive, HEK cytotox 70.8µM, 3T3 cytotox inconclusive
c1ccc(Nc2cc3c(cn2)CN(CC2CC2)CCN3)cc1	HEK cytotox 35.5µM, 3T3 cytotox inconclusive, HEK293 viab inconclusive, FLuc inh 35.5µM
COc1cc2c(cc1OCC1CC1)NC(=O)C21CCN(CCC(C)C)CC1	3T3 cytotox inconclusive
